DENV2 CPE rescue: protects cells from dengue virus 2 cytopathic effect | DENV2-infected cells, cytopathic effect rescue, plate reader | CPE inhibition, % at 9.99 µM | actives 1.7% (n = 350,000) | AID 651640; in the data active = CPE inhibition above about 20%, passing the limit was not always enough; inconclusive = no clear call, values can overlap the other calls; tested in BHK-21 cells;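 note: 0% = median of neutral control wells and 100% = median of positive control wells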
C2C12 statin: protects C2C12 myotubes from simvastatin toxicity; rescue of ATP level, % at 7.49 µM; AID 602340; ATP luminescence, 48 h; scaled: DMSO 0, geranylgeraniol control 100; actives 0.78% (n = 330,000);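 active = mean ATP rescue above about 67%, or every replicate alone reaching that limit, limit read from the data, passing the limit was not always enough; inconclusive = no clear call, values can overlap the other calls; inactive = mean under the limit and some replicate under it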;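 note: myotubes were challenged with 10 µM simvastatin during compound exposure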
PGC1a acetyl inh: PGC1a acetylation modulation, inhibitor mode; actives 0.17% (n = 350,000); AID 651687; U2OS PGC1a acetylation, AlphaScreen anti-acetyl-lysine; with virally co-expressed GCN5 acetyltransferase; inhibition, % at 15.6 µM;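 active = every replicate shows inhibition of at least 40%; inconclusive = mean inhibition at least 40% but some replicate below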;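 note: 0% = neutral control wells and 100% = positive control wells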
miR122 inh: blocks miR-122 activity in Huh7 sensor cells | Huh7 miR-122 Renilla luciferase sensor, 48 h; neutral wells = 0, positive control = 100 | activation (reporter increase), % at 12.5 µM | actives 0.3% (n = 340,000);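 active = mean replicate activation score at least 90 and every replicate individually at or above 90; inconclusive = only one of the two criteria met; inactive = neither criterion met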;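 note: higher luciferase means less miR-122 activity so hits act as miR-122 inhibitors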
PvdQ inh: blocks Pseudomonas aeruginosa PvdQ acylase activity; purified PvdQ acylase, fluorescence plate reader; inhibition, % at 10 µM; actives 0.063% (n = 340,000); in the data active = inhibition above about 30%, passing the limit was not always enough; inconclusive = no clear call, values can overlap the other calls;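 note: 0% = vehicle neutral wells and 100% = reference inhibitor wells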
* marks the source's active call; other numbers are inactive results; ? = inconclusive; nt = not tested or not shown; ! = not confirmed by another sample; [ ] = remark or other dose. Shown are actives, neighbours in structure and some others; about 2.2% of the full set was active somewhere.

SMILES	DENV2 CPE rescue	C2C12 statin	PGC1a acetyl inh	miR122 inh	PvdQ inh
O=C(Cc1ccccn1)NCC[C@@H]1CC[C@H](NC(=O)Nc2ccc(C(F)(F)F)cc2)[C@H](CO)O1	-4.3	9.9	77.9*	nt	nt
COc1ccc2c3c([nH]c2c1)[C@@H](CO)N(S(C)(=O)=O)CC31CN(C(=O)c2ccccc2)C1	23.1*	nt	-2.2	nt	nt
CCN1C(=NCC2CC2)N[C@@H](c2cccc(C(F)(F)F)c2)C(C(=O)OC)=C1C	nt	-56.2	-1.9	0.9	-2.4
CCN(CC(=O)Nc1c(F)cccc1F)C(=O)CSCc1c(C)noc1C	-4.0	nt	nt	nt	-16.9
CC(=O)N(C)c1ccc(C(O)(C(F)(F)F)C(F)(F)F)cc1	nt	nt	7.2	5.1	-21.7
O=C(CN(Cc1cccs1)S(=O)(=O)c1ccc(S(=O)(=O)NC2CCCCC2)cc1)Nc1ccccc1	nt	nt	nt	132.1*	-7.0
COc1ccc(C#Cc2cnc3c(c2)C(=O)N([C@H](C)CO)C[C@H](C)[C@H](CN(C)Cc2cccc(C)c2)O3)cc1OC	8.5	nt	-40.1	-11.4[16.7 µM]	nt
C[C@@H]1CN([C@@H](C)CO)C(=O)Cc2cc(NS(C)(=O)=O)ccc2O[C@H]1CN(C)Cc1ccc(C(F)(F)F)cc1	20.0*	-18.0	1.9	-5.0[16.7 µM]	nt
Cc1ccc(N(Cc2cc3ccccc3[nH]c2=O)C(=O)c2cccs2)cc1C	2.1	101.5*	-5.8	2.5	1.2
O=C(C[C@@H]1CC[C@H]2[C@@H](COC[C@@H](O)CN2C(=O)c2cccnc2)O1)NCC1CC1	-3.2	41.7	12.5	7.2[16.7 µM]	nt
CCCn1nc(C(=O)Nc2ccc3c(c2)OCO3)c2ccccc2c1=O	-9.7	0.6	0.4	-10.5	11.2
Cc1noc(C)c1NC(=O)Nc1ccc2c(c1)C(=O)N([C@@H](C)CO)C[C@@H](C)[C@@H](CN(C)S(C)(=O)=O)OCCCC[C@@H](C)O2	102.1*	nt	3.6	7.0[16.7 µM]	nt
O=C(C(=O)N(Cc1ccccc1)Cc1ccccc1)c1c(-c2ccccc2)[nH]c2ccccc12	2.3	-6.5	-1.8	100.0*	-10.1
COc1ccc2c3c(n(C)c2c1)[C@H](CO)N(C(=O)C1CCOCC1)CC31CN(C(=O)C2CC2)C1	21.9*	nt	nt	nt	nt
C[C@H](CO)N1C[C@H](C)[C@H](CN(C)C(=O)Nc2ccc(C(F)(F)F)cc2)Oc2ccc(NC(=O)CCCCCC(=O)Nc3ccccc3N)cc2CC1=O	1.5	3.7	1.8	-10.4[16.7 µM]	nt
COc1ccc2c3c([nH]c2c1)[C@H](CO)N(C(=O)Nc1ccc(F)cc1)CC31CN(Cc2ccc(F)cc2)C1	13.8	nt	nt	nt	nt
O=C(Nc1cccc(-n2cnnn2)c1)c1ccco1	nt	110.5*	9.3	-10.2	-13.0
O=S(=O)(NC[C@@H]1CC[C@@H]2[C@@H](CN2Cc2ccccc2C(F)(F)F)O1)c1ccccc1	-0.9	nt	-0.4	nt	nt
C=CCOc1ccccc1OCC(O)CNC(C)C (centres undefined)	39.7*	6.0	-6.5	-1.9	-3.1
CN1C(=O)c2cc(NC(=O)C3CC3)ccc2OC[C@@H]2O[C@H](CC(=O)NCc3ccccc3F)CC[C@@H]21	15.4	nt	16.2	nt	nt
C/C=C/c1ccc([C@H]2[C@@H](CO)N(C(=O)C3CCC3)[C@H]2CNC(=O)NC(C)C)cc1	-13.3	3.7	2.9	14.3[16.7 µM]	nt
C[C@H](CO)N1C[C@H](C)[C@H](CN(C)C(=O)c2cccc(F)c2)Oc2cc(C#CC3CCCC3)ccc2S1(=O)=O	nt	22.2	0.1	3.4[16.7 µM]	nt
COc1ccc(C#Cc2ccc3c(c2)[C@]2(C(=O)N3)[C@H](c3ccc(OCCO)cc3)N3[C@H](c4ccccc4)[C@H](c4ccccc4)OC(=O)[C@H]3[C@@H]2C(=O)N2CCCCCCC2)cc1	3.3	nt	2.5	nt	nt
COc1ccc(Cc2c(-c3ccco3)nc3c(C)cc(Br)cn23)c(C)c1	22.6*	-72.0	-4.8	-2.5	nt
CC(C)NC(=O)Nc1ccc2c(c1)C(=O)N([C@H](C)CO)C[C@@H](C)[C@@H](CN(C)C(=O)Nc1ccc3c(c1)OCO3)O2	24.9*	-1.4	1.9	-0.2[16.7 µM]	nt
SMILES	DENV2 CPE rescue	C2C12 statin	PGC1a acetyl inh	miR122 inh	PvdQ inh
CNC[C@@H]1Oc2ccc(NS(=O)(=O)c3ccc(Cl)cc3)cc2C(=O)N([C@H](C)CO)C[C@@H]1C	39.2*!	-7.2	2.2	3.9[16.7 µM]	-10.3
CN(C)CCCN(C(=O)COc1ccccc1)c1nc2ccc(F)cc2s1	-2.0	nt	nt	nt	-15.7
COc1ccc(-c2cc(C)no2)cc1S(=O)(=O)NCCc1ccco1	0.5	8.7	0.0	65.1	-2.2
C[C@H](CO)N1C[C@H](C)[C@@H](CN(C)C(=O)Nc2ccc3c(c2)OCO3)Oc2ccc(NC(=O)Nc3ccc(F)cc3)cc2CC1=O	23.3*	-12.7	5.2	-4.2[16.7 µM]	nt
O=C(COc1ccc2ccc(=O)oc2c1)NC1CCS(=O)(=O)C1 (centres undefined)	0.5	5.0	7.7	-0.7	nt
CO[C@H]1CN(C)C(=O)c2ccc(NC(=O)NC(C)C)cc2OC[C@@H](C)N(S(C)(=O)=O)C[C@@H]1C	42.7*	nt	14.1	nt	nt
Cc1c(NC(=O)c2ccc3c(c2)OCO3)cccc1-c1nc2ccccc2o1	nt	30.4	-5.1	-1.5	6.4
COc1ccc(CN(C)C[C@@H]2OCCCC[C@H](C)Oc3ccc(NS(=O)(=O)c4c(C)noc4C)cc3C(=O)N([C@H](C)CO)C[C@H]2C)cc1	-14.1	nt	7.5	nt	nt
CCOc1ccc2nc(SCC#N)c(C#N)cc2c1	nt	80.5*	-10.4	-2.7	6.3
CSc1nnc2c3cc(F)ccc3n(Cc3ccccc3)c2n1	nt	-9.2	-0.2	163.6*	-1.0
CCOC(=O)CCc1c(C)c2c(C)nn(-c3ccccc3)c2[nH]c1=O	37.4*	-3.3	-7.1	-2.0	5.5
COc1ccc(CCN2C(=O)CSCC2(C)C(=O)Nc2ccc3c(c2)OCCO3)cc1OC (centres undefined)	20.6*	nt	nt	nt	nt
O=C(C[C@@H]1C[C@@H]2c3cc(NC(=O)CC4CC4)ccc3O[C@@H]2[C@H](CO)O1)NCc1cccnc1	6.7	-4.8	1.7	-2.1[16.7 µM]	nt
Cc1ccc(CCNC(=O)CCNS(=O)(=O)c2ccc3c(c2)c(=O)n(C)c(=O)n3C)cc1	nt	2.6	3.5	-2.5	0.3
O=C(/C=C/c1ccccc1)C1=C(O)C(=O)N(CCO)C1c1ccc2c(c1)OCO2 (centres undefined)	-6.1	115.3*	0.9	-3.3	-6.8
Cc1cc(C)cc(NS(=O)(=O)c2ccc(NC(=S)NC(=O)c3cccs3)cc2)c1	nt	nt	-7.1	132.7*	5.3
O=C(NCC1CC1)[C@H]1[C@H](CO)[C@H]2Cn3c(ccc(-c4ccccc4)c3=O)[C@H]2N1CC1CC1	1.1	4.4	-1.3	2.5[16.7 µM]	nt
O=C(N/N=C/c1cccn1-c1ccc([N+](=O)[O-])cc1)c1cccnc1	115.8*	3.8	5.5	-0.5	-6.4
C[C@H](CO)N1C[C@H](C)[C@H](CN(C)C(=O)c2ccc(F)cc2)Oc2ncc(-c3ccc(F)cc3)cc2C1=O	10.4	8.5	0.5	1.0[16.7 µM]	nt
C[C@H](CO)N1C[C@H](C)[C@H](CN(C)Cc2ccc(C(F)(F)F)cc2)Oc2ccc(NS(=O)(=O)c3cn(C)cn3)cc2C1=O	0.5	28.6	-24.0	5.1[16.7 µM]	nt
Cc1cccc(NS(=O)(=O)c2ccc(C3CCCCC3)cc2)c1	nt	nt	nt	?	-18.8
CN(C(=O)CSc1nc(-c2ccccc2)cn1N)C(c1ccccc1)c1ccccc1	nt	78.2*	-8.4	-2.3	-8.0
CC(=O)N1CC2(C1)[C@@H](c1ccc(-c3ccc(C#N)cc3)cc1)[C@@H](CO)N2CCC(F)(F)F	-10.9	nt	-2.2	nt	nt
CC(C)(C)N1CC23CCC(C[C@@H]2C1=O)O3 (some centres undefined)	39.3*	13.6	6.1	-1.5	-6.5

Screening results (PubChem)
